In the library only some 27% were active in any assay of this set; here they are far more common.
CYP2C19 inhib: blockers of cytochrome P450 2C19 activity – biochemical, luminescence, ADME assay, primary screen. hit rate 21% among 96,000. AID 778, 2007. inhibition, % at 5 µM. CYP2C19 Supersomes, luciferin-H EGE luminescence, 30 min;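 active = CYP2C19 inhibition above a set limit at 5 µM in the primary screen, cut at about 50% in these data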
sEH activator: soluble epoxide hydrolase activators, primary screen, biochemical, human sEH. Bifunctional epoxide hydrolase 2 (Homo sapiens), P34913. purified human sEH enzymatic activity, activator screen. activation, % at 2 µM. hit rate 0.04% among 91,000; in the data active = activation above about 37%
Target sequence (P34913 whole entry, looked up): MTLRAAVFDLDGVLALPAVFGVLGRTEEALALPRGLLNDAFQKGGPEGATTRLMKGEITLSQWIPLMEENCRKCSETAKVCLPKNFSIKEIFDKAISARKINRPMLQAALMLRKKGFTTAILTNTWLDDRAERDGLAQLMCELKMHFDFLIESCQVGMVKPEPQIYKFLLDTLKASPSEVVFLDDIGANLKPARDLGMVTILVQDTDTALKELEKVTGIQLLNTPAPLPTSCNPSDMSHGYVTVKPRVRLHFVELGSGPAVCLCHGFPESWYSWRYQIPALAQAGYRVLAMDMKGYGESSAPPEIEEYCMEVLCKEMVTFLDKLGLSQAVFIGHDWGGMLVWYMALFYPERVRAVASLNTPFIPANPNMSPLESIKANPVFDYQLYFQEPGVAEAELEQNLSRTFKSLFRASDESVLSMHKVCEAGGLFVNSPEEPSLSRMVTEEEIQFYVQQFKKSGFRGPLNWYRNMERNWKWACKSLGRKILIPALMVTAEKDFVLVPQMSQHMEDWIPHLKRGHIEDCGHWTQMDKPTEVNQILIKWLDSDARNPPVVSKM
CYP2C9 inh: blockers of cytochrome P450 2C9 activity – biochemical, luminescence, ADME assay, primary screen. AID 777, 2007. hit rate 20% among 96,000. CYP2C9 Supersomes, luciferin-H conversion. inhibition, % at 5 µM. P11712;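 active = blocking of liver enzyme CYP2C9 beyond about 50% at 5 µM, limit read from the data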
sEH inhibitor: soluble epoxide hydrolase inhibitors, primary screen, biochemical, human sEH; hit rate 0.34% among 91,000; inhibition, % at 2 µM; AID 707, 2007; Bifunctional epoxide hydrolase 2 (Homo sapiens), P34913; recombinant human sEH enzymatic activity assay; in the data active = inhibition above about 80%
CYP2C9 activ: human CYP2C9 activators, primary screen, biochemical, luminescence. Cytochrome P450 2C9 (Homo sapiens), P11712. activation factor at 5 µM. recombinant CYP2C9, luciferin-H conversion; stronger effect = higher value; factor 1 = untreated enzyme, 0 = blocked. hit rate 1.4% among 96,000;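 active = activation factor of 2 or more for CYP2C9 at a 5 µM dose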
CYP2C19 act: human CYP2C19 activators, primary screen, biochemical, luminescence | AID 1025, 2008 | activation factor at 5 µM | 96,000 tested, under 10 active | recombinant CYP2C19, luciferin-H EGE luminescence; stronger effect = higher value; 0 = fully inhibited enzyme, 1 = untreated enzyme | Cytochrome P450 2C19 (Homo sapiens), P33261;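 active = activation factor of at least 2 at 5 µM in the primary screen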
Numbers stand for hits; – = inactive; · = not tested or not shown.

SMILES	CYP2C19 inhib	sEH activator	CYP2C9 inh	sEH inhibitor	CYP2C9 activ	CYP2C19 act
O=C(O)c1cccc(NC(=O)c2ccc3c(c2)C(=O)N(CC2CCCO2)C3=O)c1 (stereo unspecified)	77	–	73	–	–	–
CC(C)C(OC(=O)c1ccco1)C(=O)NCc1ccccc1 (stereo unspecified)	–	–	–	–	–	–
Cc1onc(-c2ccccc2)c1C(N)=O	–	·	–	·	–	–
Cc1sc2nc(SCC(=O)c3cccs3)n(Cc3ccco3)c(=O)c2c1C	–	–	–	–	–	–
O=C(CCn1nc(-c2ccccc2)ccc1=O)N1CCN(c2ccccn2)CC1	–	·	–	·	–	–
O=C(c1ccc(C(=O)N2CCOCC2)nc1)N1CCOCC1	–	–	–	–	–	–
CCC(C)(C)n1nnnc1C(c1cc2ccc(OC)cc2[nH]c1=O)N1CCCCC1 (stereo unspecified)	–	–	–	–	–	–
COc1cc(NS(=O)(=O)c2ccc(NC(=O)COc3ccccc3Cl)cc2)nc(OC)n1	86	–	96	–	–	–
CCN(CC)S(=O)(=O)c1csc(C(=O)NCc2ccccc2)c1	–	–	–	–	–	–
Cc1ccc(C)n1-c1sccc1C(=O)O	–	–	–	–	–	–
CCn1c(Cc2ccccc2)nnc1SCC(=O)Nc1ccc2c(c1)OCO2	62.5	–	–	–	–	–
CCOc1ccc(CCNC(=O)c2cc3sccc3n2C)cc1OCC	93.7	·	66.7	·	–	–
Fc1ccc(-c2nnc(-n3nnc4ccccc43)c3ccccc23)cc1	·	–	·	–	·	·
Cc1ccc(Sc2ccc(NC(=O)c3ccc(S(C)(=O)=O)cc3Cl)cc2)cc1	–	–	–	–	–	–
O=C1c2ccccc2S(=O)(=O)N1Cc1nc2ccccc2s1	86	–	–	–	–	–
Cc1c(C(=O)NCc2cccnc2)oc2ccc(S(=O)(=O)N3CCCCCC3)cc12	–	·	51	·	–	–
CC1(C)CC(=O)C2=C(C1)OC(=O)C2(NC(=O)c1cccs1)C(F)(F)F (stereo unspecified)	–	–	55.8	–	–	–
CC1(C)CC(=O)C2=C(C1)N(c1ccccc1C#N)C(N)=C(C#N)C2c1cccs1 (stereo unspecified)	–	–	71.3	–	–	–
OC(CSc1c(Cl)cccc1Cl)CN1CCN(c2ccc(F)cc2)CC1 (stereo unspecified)	–	–	–	–	–	–
Cc1ccc(-n2ncc(C#N)c2/N=C/N(C)C)cc1	–	–	–	–	–	–
COc1ccc(C(=O)CN2C(=O)C(C)(C)Oc3ccc(C(=O)N4CCCCCC4)cc32)cc1	57	·	78	·	–	–
Oc1c(-c2cc(-c3ccco3)[nH]n2)ccc2ccccc12	–	–	74	–	–	–
CC1CCN(Cc2ccc(NC(=O)C3CCN(c4nnc(-n5cccc5)s4)CC3)cc2)CC1	56	·	–	·	–	–
O=C(NC1CCCCC1)c1ccccc1NC(=O)C1CC(=O)N(c2ccc(Cl)cc2)C1 (stereo unspecified)	·	–	·	–	·	·
Cc1cccc(OCC(=O)Nc2cc(C)c(C)cc2O)c1	56	–	–	–	–	–
SMILES	CYP2C19 inhib	sEH activator	CYP2C9 inh	sEH inhibitor	CYP2C9 activ	CYP2C19 act
Cc1cc(=O)[nH]c(SCCCOc2ccc(F)cc2)n1	–	–	–	–	–	–
COc1ccc(N(CC(=O)Nc2cccc(SC)c2)S(C)(=O)=O)cc1	94.1	·	88.7	·	–	–
Cc1nn(-c2ccccc2)c(C)c1/C=N/n1c(-c2ccc(C(C)(C)C)cc2)n[nH]c1=S	–	–	82	–	–	–
C=CCn1c(SCc2ccc(OC)cc2)nnc1-c1cccnc1	77	–	–	–	–	–
CCCOC(=O)c1cc(-c2ccc(/C=C3/C(=O)N(C)C(=O)C(C#N)=C3C)o2)ccc1Cl	·	–	·	–	·	·
COc1ccc(CN(C(=O)c2cnccn2)C(C(=O)Nc2ccc(F)cc2)c2ccccc2)cc1 (stereo unspecified)	·	–	·	–	·	·
CC(/C=N/n1c(-c2ccccc2)n[nH]c1=S)=C\c1ccco1	–	–	–	–	–	–
O=C(NCc1ccccn1)C(C(=O)c1ccc(F)cc1)n1ccccc1=O (stereo unspecified)	–	–	–	–	–	–
CCN(CC)CCCN1C(=O)c2oc3ccccc3c(=O)c2C1c1cccs1 (stereo unspecified)	–	–	–	–	–	–
COc1ccc(-n2nnnc2SCC(=O)Nc2nnc(C)s2)cc1OC	–	–	–	–	–	–
COc1ccc(C2CC(c3ccccc3)Nc3nc(NC(=O)c4cccs4)nn32)cc1 (stereo unspecified)	–	–	–	–	–	–
COc1ccccc1-n1cnc2cc(NCc3ccccn3)ccc21	–	–	–	–	–	–
CC(=O)N1CCN(c2ccc(NCc3ccccc3)cc2)CC1	–	–	–	–	–	–
CN(Cc1ccco1)C(=O)C1CCC(=O)N1Cc1ccc(F)cc1 (stereo unspecified)	–	–	–	–	–	–
O=C(NCc1ccc(F)cc1)c1cc(-c2ccco2)on1	–	–	–	–	–	–
CCOC(=O)c1ccc(NC(=O)CCS(=O)(=O)c2ccc(Br)s2)cc1	–	–	51.3	–	–	–
Cc1ccc(CC2CC(=O)N(c3ccncc3)C2=O)cc1 (stereo unspecified)	94	–	57	–	–	–
CNC(=O)NC(=O)CSc1ccc(NC(C)=O)cc1	–	–	–	–	–	–
CC(C)(C)OC(=O)NNC(=S)NCc1ccc(Cl)cc1	57	–	55	–	–	–
CS(=O)(=O)N1CCC(c2noc(-c3ccc(C(F)(F)F)cc3)n2)CC1	–	·	–	·	–	–
COc1ccc(/C=C/C(=O)Nc2cc(C(F)(F)F)ccc2Cl)cc1	–	–	–	–	2	–
Cc1ccc(S(=O)(=O)N2CCCC2C(=O)NC2CCCCC2)cc1 (stereo unspecified)	77.0	–	–	–	–	–
CC(C)C(OC(=O)c1cccs1)C(=O)NCc1cccs1 (stereo unspecified)	91.4	–	65.5	–	–	–
CCCn1nnc(NC(=S)NC(=O)CC)n1	70.8	–	–	–	–	–
CCOC(=O)C1(CC)NC(c2cccc(F)c2)C2C(=O)N(CC)C(=O)C21 (stereo unspecified)	·	–	·	–	·	·
CCSc1nnc(NC(=O)c2ccc(Br)s2)s1	–	–	56.6	–	–	–
Cc1cccc(Nc2nc(-c3c(C)nc4ccccn34)cs2)c1	–	–	61.2	–	–	–
O=C(O)c1ccccc1-c1ccccc1C(=O)NCc1ccco1	–	–	–	–	–	–
CCc1ccc(CNCCNCC(C)O)cc1 (stereo unspecified)	–	–	–	–	–	–
COc1ccc(N(CC(=O)N2CCCCC2)S(=O)(=O)c2ccccc2)c(OC)c1	52.7	–	–	–	–	–

High-throughput results (PubChem)
